Results reported in PubChem BioAssay AID651739 (Broad Institute, 2012).
About 4,100 (73%) of roughly 5,600 compounds were called active. Another 4% or so got no clear call; they are omitted. The set was probably picked from earlier hits. These entries were drawn from the full list. Values without a mark were called inactive.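 Rule for the calls: active = mean replicate inhibition above about 95% and at least 55% of replicates individually reaching it (limit read from the data); inconclusive = only one of the two criteria is met; inactive = neither criterion is met.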

Test: T. cruzi intracellular proliferation inhibitors, confirmation, cell-based, NIH3T3 host, beta-gal parasite, luminescence, cherry-pick (AID 651739)
Conditions: T. cruzi beta-gal in NIH3T3, GalScreen luminescence, 90 h; at 8.35 µM; active compounds read high

Compound | inhibition
C[C@H]1CCCCO[C@H](CN(C)Cc2ccc(C(F)(F)F)cc2)[C@@H](C)CN([C@@H](C)CO)C(=O)c2cc(NC(=O)C3CCCCC3)ccc2O1 | 100% (active)
OC[C@H]1[C@H](c2ccc(-c3cccc(F)c3)cc2)[C@@H]2CN(Cc3cncnc3)CCCCN12 | 82.2%
C[C@@H]1CN([C@H](C)CO)C(=O)Cc2cc(NC(=O)Cc3ccccc3)ccc2O[C@H]1CN(C)Cc1ccc(Oc2ccccc2)cc1 | 112% (active)
CCCNC(=O)N1[C@@H]2c3cccc(=O)n3C[C@H]1[C@H](CO)[C@H]2C(=O)NCC(F)(F)F | 21.5%
C[C@H](CO)N1C[C@H](C)[C@@H](CN(C)C(=O)Nc2cc(F)ccc2F)Oc2cc(C#CC3CC3)ccc2S1(=O)=O | 108% (active)
C[C@H](CO)N1C[C@H](C)[C@H](CN(C)C(=O)Nc2ccc(C(F)(F)F)cc2)OCCCC[C@H](C)Oc2ccc(NC(=O)C3CCCCC3)cc2C1=O | 109% (active)
CC(C)NC(=O)N(C)C[C@H]1OCc2cn(nn2)CCCC(=O)N([C@@H](C)CO)C[C@H]1C | 2.94%
CCN(C[C@H]1[C@H](c2ccccc2)[C@H](CO)N1C(=O)C1CC1)C(=O)NC1CCCC1 | -20.8%
C[C@@H]1CN([C@@H](C)CO)C(=O)c2cc(NC(=O)Cc3ccccc3)ccc2O[C@@H]1CN(C)Cc1ccc(Oc2ccccc2)cc1 | 99.9% (active)
O=C(Cc1ccccc1)N1CC[C@H]2[C@H](CO)Nc3ccc(-c4ccccc4F)cc3[C@H]21 | 103% (active)
C[C@@H]1CN([C@H](C)CO)C(=O)c2cc(NS(C)(=O)=O)ccc2O[C@@H](C)CCCCO[C@H]1CN(C)S(=O)(=O)c1cn(C)cn1 | -9.98%
C[C@@H]1CN([C@H](C)CO)C(=O)c2cc(-c3cncnc3)cnc2O[C@H]1CN(C)C(=O)Nc1ccc2c(c1)OCO2 | -15.5%
O=C(C[C@@H]1C[C@@H]2c3cc(NC(=O)c4ccc5c(c4)OCO5)ccc3O[C@@H]2[C@@H](CO)O1)NCc1ccc(Cl)cc1 | 106% (active)
CCc1cnc(N2[C@H](C#N)[C@H](c3ccc(C4=CCCC4)cc3)[C@@H]2CO)s1 | 106% (active)
C[C@H]1CCCCO[C@@H](CN(C)S(=O)(=O)c2cccs2)[C@@H](C)CN([C@@H](C)CO)C(=O)c2cc(NS(=O)(=O)c3ccc(Cl)cc3)ccc2O1 | 101% (active)
Cc1ccc(S(=O)(=O)Nc2ccc3c(c2)C(=O)N([C@H](C)CO)C[C@H](C)[C@H](CN(C)C(=O)Nc2ccc(F)cc2)OCCCC[C@H](C)O3)cc1 | 108% (active)
COc1ccccc1C#Cc1ccc([C@@H]2[C@H](CO)N3CCCCN(C(=O)C4CCCC4)C[C@@H]23)cc1 | 99.8% (active)
Cc1noc(C)c1S(=O)(=O)Nc1ccc2c(c1)C(=O)N([C@@H](C)CO)C[C@@H](C)[C@H](CN(C)S(=O)(=O)c1ccc(Cl)cc1)OCCCC[C@H](C)O2 | 99.1% (active)
O=C(C1CCC1)N1CCCCN2[C@H](CO)[C@H](c3ccc(-c4ccncc4)cc3)[C@@H]2C1 | 103% (active)
C[C@@H]1CN([C@@H](C)CO)S(=O)(=O)c2ccc(-c3ccncc3)cc2O[C@@H]1CN(C)C(=O)Nc1ccc(F)cc1 | 100% (active)

Compound | inhibition
C[C@H](CO)N1C[C@H](C)[C@@H](CN(C)C(=O)Nc2ccnc(N3CCOCC3)c2)OCc2ccccc2-c2ccccc2C1=O | 100% (active)
C[C@H]1CN([C@@H](C)CO)C(=O)c2cc(NC(=O)Nc3ccc4c(c3)OCO4)ccc2O[C@@H]1CN(C)Cc1ccc(Oc2ccccc2)cc1 | 103% (active)
C[C@H]1CCCCO[C@H](CN(C)S(=O)(=O)c2ccc(Cl)cc2)[C@@H](C)CN([C@@H](C)CO)C(=O)c2cc(NC(=O)Nc3ccc4c(c3)OCO4)ccc2O1 | 103% (active)
CCC(=O)N(C)C[C@@H]1Oc2cc(C#CCN(C)C)ccc2S(=O)(=O)N([C@H](C)CO)C[C@H]1C | 98.5% (active)
COc1ccc(C#Cc2cnc3c(c2)C(=O)N([C@@H](C)CO)C[C@H](C)[C@@H](CN(C)C(C)=O)O3)cc1 | 19.7%
C[C@H]1CN([C@@H](C)CO)C(=O)c2cc(C#CC3CCCCC3)cnc2O[C@H]1CN(C)S(=O)(=O)c1ccccc1 | 108% (active)
C[C@H](CO)N1C[C@H](C)[C@H](CN(C)S(=O)(=O)c2ccccc2)Oc2ncc(-c3cccc(C(F)(F)F)c3)cc2C1=O | 108% (active)
Cc1ccc(-c2ccc3c(c2)O[C@H](CN(C)C)[C@@H](C)CN([C@H](C)CO)S3(=O)=O)cc1 | 88%
Cc1ccc(S(=O)(=O)N(C)C[C@H]2OCCCC[C@H](C)Oc3ccc(NC(=O)Cc4ccccc4)cc3C(=O)N([C@@H](C)CO)C[C@@H]2C)cc1 | 110% (active)
O=C(C1CCC1)N1CCCCN2[C@H](CO)[C@H](c3ccc(-c4cccc(F)c4)cc3)[C@@H]2C1 | 109% (active)
C[C@H](CO)N1C[C@H](C)[C@@H](CN(C)Cc2ccc(-c3ccccc3)cc2)Oc2ccc(NC(=O)CCC(F)(F)F)cc2CC1=O | 92.4%
CCC(=O)N1CCCCN2[C@H](C1)[C@@H](c1ccc(-c3ccc(F)cc3)cc1)[C@@H]2CO | 60.2%
N#C[C@@H]1[C@H](c2ccc(C#Cc3cccc(F)c3)cc2)[C@@H](CO)N1C(=O)C1CCCC1 | 103% (active)
COc1ccc(NC(=O)N(C)C[C@@H]2Oc3c(NC(=O)NC4CCCCC4)cccc3C(=O)N([C@@H](C)CO)C[C@@H]2C)cc1 | 51.2%
COc1ccc(S(=O)(=O)Nc2ccc3c(c2)C(=O)N([C@H](C)CO)C[C@H](C)[C@H](CN(C)Cc2ccc(C(F)(F)F)cc2)O3)cc1 | 106% (active)
CNC[C@@H]1Oc2cc(C#CCC3CCCC3)ccc2S(=O)(=O)N([C@H](C)CO)C[C@H]1C | 95% (active)
COc1ccccc1C#Cc1ccc([C@H]2[C@H](CO)N3CCCCN(C(=O)C4CCC4)C[C@@H]23)cc1 | 114% (active)
C[C@@H]1CCCCO[C@H](CN(C)C(=O)NC2CCCCC2)[C@H](C)CN([C@H](C)CO)C(=O)c2cc(NS(=O)(=O)c3ccc(Cl)cc3)ccc2O1 | 106% (active)
COc1ccc(S(=O)(=O)Nc2ccc3c(c2)C(=O)N([C@@H](C)CO)C[C@H](C)[C@@H](CN(C)Cc2ccc(C(F)(F)F)cc2)O3)cc1 | 88.7%
O=C(Nc1cc(F)ccc1F)N1CCCCN2[C@H](CO)[C@@H](c3ccc(-c4cncnc4)cc3)[C@H]2C1 | 55.4%

Compound | inhibition
CC(C)C#Cc1ccc2c(c1)O[C@H](CN(C)Cc1ccccc1)[C@H](C)CN([C@@H](C)CO)S2(=O)=O | 105% (active)
C[C@H](CO)N1C[C@H](C)[C@H](CN(C)S(=O)(=O)c2ccc(F)cc2)OCCCC[C@H](C)Oc2ccc(NS(=O)(=O)c3ccc(Cl)cc3)cc2C1=O | 92.1%
C[C@H](CO)N1C[C@H](C)[C@H](CN(C)S(=O)(=O)c2cccc(F)c2)Oc2ncc(/C=C/c3ccccc3)cc2C1=O | 102% (active)
C[C@H]1CN([C@@H](C)CO)S(=O)(=O)c2ccc(C#CCN(C)C)cc2O[C@@H]1CN(C)Cc1ccc(F)cc1 | 109% (active)
C[C@@H]1CN([C@H](C)CO)C(=O)c2cc(NS(=O)(=O)c3cccs3)ccc2O[C@@H](C)CCCCO[C@@H]1CN(C)S(=O)(=O)c1ccc(Cl)cc1 | 101% (active)
C[C@@H]1CN([C@H](C)CO)S(=O)(=O)c2ccc(C#CCC3CCCC3)cc2O[C@H]1CN(C)C(=O)CC1CC1 | 97.4% (active)
C[C@@H]1CCCCO[C@H](CN(C)Cc2ccccc2)[C@H](C)CN([C@H](C)CO)C(=O)c2cc(NS(=O)(=O)c3ccc(Cl)cc3)ccc2O1 | 99.5% (active)
COc1ccc(NC(=O)N2CC[C@@H]3[C@@H](CO)N(C)c4ccc(-c5cccc(F)c5)cc4[C@@H]32)cc1 | 100% (active)
C[C@@H]1CCCCO[C@H](CN(C)Cc2ccccc2)[C@@H](C)CN([C@@H](C)CO)C(=O)c2cc(NC(=O)Nc3ccc(F)cc3)ccc2O1 | 101% (active)
C[C@H]1CCCCO[C@H](CN(C)Cc2ccccc2)[C@@H](C)CN([C@@H](C)CO)C(=O)c2cc(NC(=O)NC3CCCCC3)ccc2O1 | 111% (active)
COc1ccc(NC(=O)Nc2ccc3c(c2)C(=O)N([C@H](C)CO)C[C@H](C)[C@H](CN(C)S(=O)(=O)c2ccc(Cl)cc2)OCCCC[C@H](C)O3)cc1 | 104% (active)
Cc1noc(C)c1S(=O)(=O)Nc1ccc2c(c1)C(=O)N([C@@H](C)CO)C[C@H](C)[C@@H](CN(C)C(=O)Nc1cccc3ccccc13)OCCCC[C@H](C)O2 | 99.4% (active)
N#Cc1ccc(-c2ccc3c(c2)[C@@H]2[C@@H](CCN2C(=O)Cc2ccncc2)[C@@H](CO)N3)cc1 | 112% (active)
COc1cccc(S(=O)(=O)N2CCCCN3[C@H](CO)[C@H](c4ccc(-c5ccncc5)cc4)[C@H]3C2)c1 | 110% (active)
CC(C)CC#Cc1ccc2c(c1)O[C@H](CN(C)S(=O)(=O)c1cccc(F)c1)[C@@H](C)CN([C@@H](C)CO)S2(=O)=O | 88.4%
CN(C)C(=O)c1ccc(-c2ccc3c(c2)[C@H]2[C@H](CCN2C(=O)c2ccc4c(c2)OCO4)[C@H](CO)N3)cc1 | 100% (active)
COc1ccc(-c2ccc3c(c2)[C@@H]2[C@@H](CCN2C(=O)Cc2ccccn2)[C@H](CO)N3C)cc1 | 108% (active)
COc1ccc(S(=O)(=O)N(C)C[C@H]2OCCCC[C@H](C)Oc3ccc(NS(=O)(=O)c4ccc(F)cc4)cc3C(=O)N([C@@H](C)CO)C[C@@H]2C)cc1 | 106% (active)
COc1ccc(S(=O)(=O)Nc2ccc3c(c2)C(=O)N([C@H](C)CO)C[C@@H](C)[C@@H](CN(C)CC2CCCCC2)OCCCC[C@@H](C)O3)cc1 | 91.5%
